# According to PubChem BioAssay AID1508600 (Functional Genomics Laboratory (NCATS/FGL), 2020):
# Among all 53,000 sequences or so, about 3,700 (7%) were called active.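 How the source made its calls: active means gene knockdowns whose robust z-score for IL-1 alpha signal is at least 2 or at most -2, so actives lie on both sides; inactive means the rest.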 The sample as a whole holds a higher share of actives than the screen did.
# Experiment: Components of the Cytosolic LPS Sensing Pathway: Gene Identification via Genome-wide siRNA Screen;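 further: robust z of the log signal after scaling to non-targeting control siRNA wells of the plate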
# Details: RAW264.7 macrophages, IL-1a HTRF, actives lie on both sides, screened at 100 nM (by protocol), cells primed 5 h with Pam3CSK4 first
# Summary of the method: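 RAW264.7 mouse macrophages reverse-transfected with single siRNAs (100 nM final) for 48h, primed with Pam3CSK4 for 5 hours, then transfected with LipidA for 24 hour. Supernatant IL-1a read by HTRF; values normalized to negative-control median, log-transformed robust z-scores.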
row,Sequence,z-score
1,AACAGAUCUUCUCUGGUCCTT against Klra15,-2.47 (active)
2,GGAAAUCACCAUGCCCUCUTT against S100a8,-0.0382 (inactive)
3,GGAGGAAAGUAUGAAGAAATT against Cyp2j9,-0.337 (inactive)
4,GGUGCUACAAGUGUACUGATT against Zswim2,-2.14 (active)
5,CGAAGAUUAAUUUUGCUCATT against Lrrtm2,0.316 (inactive)
6,GGUCCAACGAUAUGUUGACTT against Cyp2c67,1.27 (inactive)
7,GGCUUAAGCAGACGUGUCATT against Lhx8,-2.14 (active)
8,GGUGUGAGAUCGAAUCAGATT against Arhgef18,0.503 (inactive)
9,GCUCGAUCAUGGGCCUAUATT against Crls1,-0.189 (inactive)
10,GGAACUUCCUGUUCAGAAATT against Eci3,0.881 (inactive)
11,CCAGGAGUCGAGUGAUGGUTT against Rtl1,0.886 (inactive)
12,GCUAGAGUAUGAGAACUUCTT against Cdc14b,0.233 (inactive)
13,GGGAACUCGAACAAGAAUUTT against Six1,1.11 (inactive)
14,GGUAAAACAGGUAUGUCGCTT against Ramac,0.48 (inactive)
15,GCAUGCAAAUCUCCUCUAATT against Sema3b,-0.116 (inactive)
16,GGUCCUCAAUGAAAUGAGATT against Krt12,1.05 (inactive)
17,GGAUGCUCUAGUUCCAUUATT against Aym1,0.51 (inactive)
18,CCAGCAGUAAACUGGAAAUTT against Arhgap25,-1.53 (inactive)
19,GGAAAUAUCCUAAACAGAATT against Gdpd2,-0.864 (inactive)
20,GGAGUUGUAGUGAGGGUCATT against Fcgbp,-0.971 (inactive)
21,GGCAUCUUUCAUAAAACCGTT against Atad3aos,-0.622 (inactive)
22,CGAAGGUCUGUUCGAGAACTT against Morn4,0.668 (inactive)

row,Sequence,z-score
1,GCCAACCUUCAAGGAAUAUTT against Cyp2b10,1.4 (inactive)
2,GGCAAUGACCUUGUAAAGATT against Tomm34,-1.56 (inactive)
3,GUCAUGAGAUUGAAUACAATT against Olfr569,-0.0298 (inactive)
4,CCCGCUAUUUGGUGCUAACTT against Amh,3.21 (active)
5,GCAAGUCGUAAGCCUCAGGTT against Mrps10,0.533 (inactive)
6,GCUGCUGGAUGCAACCAAATT against Slc16a3,-0.379 (inactive)
7,GGAGGAGAUGAUAAAGAUUTT against Glyr1,-0.987 (inactive)
8,CGCGAGCUCAGAAUACAUGTT against Btn1a1,2.5 (active)
9,UAUUGUCACCGUCUUAGGCTT against Olfr1028,-2.84 (active)
10,CCAUCUCUUACUAUCCAUGTT against Cmbl,-1.03 (inactive)
11,CGAUCAAAAAAAUCGUGUGTT against Cfap97,0.587 (inactive)
12,GCCUACACCAGUCCUUUGATT against Baiap2l1,0.509 (inactive)
13,GCUCACUAACUUUUACAAGTT against Fam166c,0.419 (inactive)
14,GCCAAUGAAAACCUUUUGCTT against Parp9,-0.736 (inactive)
15,GUGAAGGCCCAUGGCAAGATT against Hbb-b1,-0.235 (inactive)
16,CCCUCGUCUGAAAUGGAAATT against Nploc4,-2.02 (active)
17,GGUCUAUGUACUGUCCUGATT against Otop2,0.0413 (inactive)
18,GGAAGAUGAUGUUUUAGGUTT against Pde7a,0.271 (inactive)
19,GGAGACAGAGAAGAUUUGUTT against Mia2,-0.21 (inactive)
20,GGUGAGCGUGUAGAGAUGCTT against Fbxo45,0.787 (inactive)
21,GGGUGAAUUUUGUUUUUGUTT against Kcnj14,3.05 (active)
22,GCUCUUAGAGAUUUGUUUGTT against Usp14,0.389 (inactive)

row,Sequence,z-score
1,GGAAAUUGCUCAGGAGUUUTT against Anxa5,-1.26 (inactive)
2,CCACAGGUUACAACAUAAATT against Pign,-1.45 (inactive)
3,GGUCUUUUCUACAUGUGGATT against Olfr389,0.268 (inactive)
4,UGCGAGCUCACUGAUGUACTT against Adam34l,-1.69 (inactive)
5,GGUGGUCCUGGAUCUUUAUTT against Spon2,-0.986 (inactive)
6,GGAGAUCCAAGAGAAAUUUTT against Csf3r,1.18 (inactive)
7,GGGUUAUAGGUGUGUGUGCTT against Gemin6,-0.389 (inactive)
8,GCAACCAUUUAAGAAGACCTT against Tnfrsf9,-0.301 (inactive)
9,GCUAAGUUAAGCUUAAUACTT against Rbl1,3.33 (active)
10,GGUGAACCUCAAUAAUAUCTT against Tmod4,0.274 (inactive)
11,GGCAAACCGACAGACUUCUTT against Riok1,-0.033 (inactive)
12,GGAAAAGCUACCUGUGUCATT against Tril,-1.88 (inactive)
13,GGUUCCACUAAUCUUUUUATT against Mark3,0.696 (inactive)
14,ACAAAGAAGCGAUUUCUAUTT against Wtip,1.32 (inactive)
15,GGCCUAUCUGACCUACACCTT against Wnt8a,-0.271 (inactive)
16,GGAAUGAGCUGAAUGCAAATT against Psmc5,-2.08 (active)
17,GGUUCGUGUGGUUUAACAUTT against Afg3l1,1.55 (inactive)
18,GCACAAAAAAGUGAUAUUGTT against Hdlbp,0.41 (inactive)
19,GGUGUUGGCUCACAACCAATT against Fam234b,-1.67 (inactive)
20,CGCUAGCUUAUUUUCCGCCTT against Slc49a4,1.1 (inactive)
21,GGCUUCAAGCUAUUCAUGATT against Dgkb,0.126 (inactive)
22,GGAAUCUGCUGAGGUUUAUTT against Cidea,4.08 (active)

row,Sequence,z-score
1,GGCUUUCUCCCAGCAAUAGTT against Scrt1,-1.97 (inactive)
2,GGCAUUAAUAUGUCUGACUTT against Tada1,-0.0627 (inactive)
3,GGGAAAUGUUUUCCAAAGATT against Tep1,0.776 (inactive)
4,GCGACUCCUAUAAUUUCUATT against Rpa3,-2.17 (active)
5,GGUGGUUUUGUUUCUUUUUTT against Tab3,0.643 (inactive)
6,GGAUGAAGACCUUGAACGGTT against Slc28a3,1.48 (inactive)
7,CGGCGACAUUGUUUUGCUATT against Acvr2a,1.19 (inactive)
8,GGAGACCUUAAAAGAACAUTT against Ccdc134,0.775 (inactive)
9,GGCUUAUGUGAUUUUGAUUTT against Gpr63,-0.628 (inactive)
10,GGAACCAAUCUGUCUCUCCTT against Cbfb,-2.07 (active)
11,GGACUGUGAGGCCUAUGAATT against Cd72,-0.1 (inactive)
12,GGUGGAAUAACAGAUAAAATT against Cutc,0.255 (inactive)
13,GCCGGUAAAAUUAAGGUGATT against Cyp2j9,-0.13 (inactive)
14,GCCCAUUGUAAUAAAAGCCTT against Dnali1,-0.582 (inactive)
15,GAAGAGGGCACCUAGUUUCTT against Cox7b,0.249 (inactive)
16,GCGGGCCAUAAAGAGACAUTT against Timm17a,-0.164 (inactive)
17,GGUUGCACUCAUCUUAAAATT against Zfp9,1.59 (inactive)
18,GGUUUUCCCUCCAGAUGAGTT against Mtch1,-0.336 (inactive)
19,GGCUUUUAACACCUUCAUUTT against Clptm1l,0.495 (inactive)
20,GGUGUCUUUGCUCAGCUCATT against Lrfn4,-2.93 (active)
21,GCGGCAGAUCUUCGAUUUCTT against Nkain1,0.168 (inactive)
22,GGAAGAAGUAGACCUGUCUTT against Aar2,-2.36 (active)

row,Sequence,z-score
1,GGUGCUGCACAAAUACAUATT against Eef1aknmt,0.715 (inactive)
2,GGAGAGCUGUUUGACUACATT against Melk,1.45 (inactive)
3,GGAGACUUUCCAUUUGAAGTT against Fnbp1l,-0.188 (inactive)
4,GGUUCUUGGUGAUGAUGAGTT against Pds5a,-2.6 (active)
5,CCAAACAAUGUUGUUUAGGTT against Rilpl1,-0.965 (inactive)
6,GGGCCACACAGAAAUGGUUTT against Ank1,0.994 (inactive)
7,GGAGGUCCAGAAGAAUUAUTT against Pam16,0.957 (inactive)
8,GGAGAUGGCCGACUUCUAUTT against Coa8,0.934 (inactive)
9,GGUGCAGGCCAUGAUUUACTT against C1qtnf4,2.65 (active)
10,GGACCCUUUCUUUGAUAUGTT against Rpe,1.01 (inactive)
11,GGUGUUCCUAUAAAAGUAUTT against Tfb2m,0.597 (inactive)
12,GGAGAAAAUUCAAGUCACCTT against Olfr663,0.215 (inactive)
13,GCAGGCAUCGUGUUUACCATT against Cdh20,1.86 (inactive)
14,CCCUCAAAUAACAUCCAGGTT against Sh3d21,-1.93 (inactive)
15,GGCAUUUUCACAAAAGACUTT against Rab23,-1.43 (inactive)
16,GGUAGAAGAAUGCAUAAUGTT against Sema3e,0.82 (inactive)
17,CCCACUCUUUGUGUACUGATT against Olfr262,-2.1 (active)
18,CCACAGUACGCUGAAAUCCTT against Morf4l1,-2.27 (active)
19,GCUCUGAUAUUCUCAUCAATT against Olfr39,1.25 (inactive)
20,CGUAAGAUUGACUCUAGUATT against Prl6a1,0.326 (inactive)
